# Laboratory results published in PubChem BioAssay (NCATS).
# Unmarked numbers belong to inactive results. Records with an inconclusive call do not appear. This is one part of the list. Where a call stands in place of a potency, no number is given. Active and inactive are the calls of the source. Unless noted, calls come from the whole dose curve; as a rule, active = well fitted curve in the direction sought with a large enough effect; inconclusive = small, poorly fitted or top-dose-only effect, or another doubt; inactive = no such curve, though single readings can be large; an effect the other way counts as inactive or inconclusive.
# Columns and labels:
# [1] = molecular target: DNA repair nuclease/redox regulator APEX1 (Homo sapiens) (UniProt P27695); experiment: Confirmation qHTS Assay for Inhibitors of the Human Apurinic/apyrimidinic Endonuclease 1 (APE1) (AID 2572); note: potency is the fitted concentration of half-maximal effect; nearly all actives have a fitted effect of over 30% in size
# Method in brief: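 Fluorescence gain at 598 nm (Ex 525 nm) reports APE1 cleavage of a TAMRA/BHQ-2-labelled duplex carrying a tetrahydrofuran abasic site, 50 nM final. Activity taken as third-minus-first kinetic read after 15 min compound preincubation, room temperature.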
# [2] = molecular target: DNA repair nuclease/redox regulator APEX1 (Homo sapiens) (UniProt P27695); experiment: qHTS FP-Based Assay for Inhibitors of the Human Apurinic/apyrimidinic Endonuclease 1 (APE1) (AID 2573)
# [3] = molecular target: DNA polymerase iota (Homo sapiens) (UniProt Q9UNA4); experiment: qHTS for Inhibitors of Polymerase Iota: Confirmatory Assay for Cherry-picked Compounds (AID 720496); conditions: Pol iota primer extension, TAMRA/BHQ fluorescence; note: potency is the fitted concentration of half-maximal effect
# Method in brief: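 Buffer-only wells, without enzyme, serve as negative control. Test wells hold 10 nM Pol iota preincubated 15 min with compound before 50 nM final fluorogenic DNA substrate is added; signal is read at 0 and 10 min.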
# [4] = molecular target: Bifunctional 3'-5' exonuclease/ATP-dependent helicase WRN (Homo sapiens) (UniProt Q14191); experiment: qHTS for Inhibitors of WRN Helicase: Confirmatory Assay for Cherry-picked Compounds. (AID 720497); conditions: WRN helicase DNA unwinding, fluorescence kinetic; note: potency is the fitted concentration of half-maximal effect; nearly all actives have a fitted effect of over 65% in size
# Method in brief: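 WRN (20 nM) was preincubated 15 min at RT with compound, then started with 100 nM forked duplex oligonucleotide and 2 mM ATP. Unwinding was read kinetically by red fluorescence (ex 525/em 598 nm), normalized to enzyme-free and uninhibited controls.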
# [5] = qHTS for Inhibitors of WRN Helicase: Thiazole Orange DNA Binding Counterscreen (AID 720499);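 note: drop in dye fluorescence marks compound binding to DNA; nearly all actives have a fitted effect of over 60% in size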
# Method in brief: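 Thiazole orange displacement counterscreen: compounds added to 50 nM unlabeled DNA with 100 nM ThO. Fluorescence (ex 480, em 530 nm) read after 15 min at room temperature; activity flags nonspecific DNA binding.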
# [6] = molecular target: DNA polymerase eta (Homo sapiens) (UniProt Q9Y253); experiment: qHTS for Inhibitors of Polymerase Eta: Confirmatory Assay for Cherry-picked Compounds (AID 720502); conditions: Pol eta primer extension, TAMRA/BHQ fluorescence, 10 min; note: potency is the fitted concentration of half-maximal effect
# Method in brief: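 Strand-displacement fluorescence (525 nm excitation, 598 nm emission) was read kinetically at 0 and 10 min after adding 50 nM final TAMRA-reporter/BHQ-2-template substrate. Beforehand, 10 nM Pol eta had been exposed to compound for 15 min at room temperature.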
# [7] = molecular target: RecQ-like DNA helicase BLM (Homo sapiens) (UniProt P54132); experiment: qHTS for Inhibitors of WRN Helicase: BLM Helicase Counterscreen for WRN Inhibitors (AID 720503); conditions: Recombinant BLM helicase DNA unwinding, red fluorescence; note: potency is the fitted concentration of half-maximal effect; nearly all actives have a fitted effect of over 60% in size
# Method in brief: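 1 nM BLM, Tris pH 8.0/NaCl/MgCl2/DTT/Tween-20; cpd preinc 15 min RT; start w/ 100 nM DNA + 2 mM ATP final; fluorescence (ex 525/em 598) two reads 15 min apart; normalized to enzyme-free and DMSO controls.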
# [8] = qHTS Assay for Inhibitors of Fructose-1,6-bisphosphate Aldolase from Giardia Lamblia: Mammalian cellular toxicity (AID 2786);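 note: compound exposure lasted 48 h before reading; nearly all actives have a fitted effect of over 60% in size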; note: potency is the fitted concentration of half-maximal effect
# Method in brief: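 Chinese hamster ovary cells (250/well, DMEM with 10% FBS and penicillin/streptomycin) were exposed to compounds for 48 h at 37 °C, 5% CO2. Viability was taken as cellular ATP content, read with ATPlite reagent after 20 min.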
# [9] = molecular target: Tumor susceptibility gene 101 protein (Homo sapiens) (UniProt Q99816); experiment: qHTS Assay for Iinhibitors of HIV-1 Budding by Blocking the Interaction of PTAP/TSG101: Hit Validation (AID 651600); note: nearly all actives have a fitted effect of over 70% in size
# Method in brief: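 Fluorescence polarization binding assay: Tsg101 binding domain (10 uM) mixed with compounds and FITC-labeled PTAP peptide (50 nM) in HEPES pH 7.5, 0.15 M NaCl, 0.01% Tween 20, EDTA, TCEP; 20 min at r.t.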
# [10] = qHTS Assay for Inhibitors of Fructose-1,6-bisphosphate Aldolase from Giardia Lamblia: Giardia lamblia growth inhibition (AID 2785); note: nearly all actives have a fitted effect of over 70% in size; note: potency is the fitted concentration of half-maximal effect
# Method in brief: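 G. lamblia WB trophozoites (100 cells/well) in modified TYI-S-33 medium, pH 7.0, were exposed to pin-transferred compounds or DMSO for 48 h at 37C in sealed bags. Viability was read as ATPlite luminescence after 20 min at room temperature.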
# [11] = molecular target: Fructose-bisphosphate aldolase (Giardia intestinalis (strain ATCC 50803 / WB clone C6)) (UniProt A8B2U2); experiment: qHTS Assay for Inhibitors of Fructose-1,6-bisphosphate Aldolase from Giardia Lamblia: Primary screen confirmation (AID 2787);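 note: aldolase product measured through coupled diaphorase step turning resazurin into fluorescent resorufin; nearly all actives have a fitted effect of over 45% in size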
# Method in brief: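 Confirmation of primary hits by qHTS up to 57.5 uM final compound. Enzyme at 40 nM with 30 uM ZnCl2, 10 min RT pre-incubation, then substrate/coupling/resorufin-forming detection mix for 20 min before fluorescence read at 525/598 nm.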
# [12] = qHTS Assay for Inhibitors of Fructose-1,6-bisphosphate Aldolase from Giardia Lamblia: Coupling assay counterscreen confirmation (AID 2795); note: nearly all actives have a fitted effect of over 55% in size
# Method in brief: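 Compounds at up to 57.5 uM final tested against the coupling enzymes and resorufin-type fluorescent detection only, aldolase omitted. Ex 525 nm/em 598 nm read after 10 min enzyme-compound and 20 min substrate incubations, room temperature.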
# [13] = qHTS screen for small molecules that inhibit ELG1-dependent DNA repair: Hit Confirmation in Cell-Based Luciferin Assay (AID 624247)
# Method in brief: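 Here each well gets substrate reagent, then test compound or DMSO, then luciferase. Emitted light is measured with a CCD plate reader.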
# [14] = molecular target: ATPase family AAA domain-containing protein 5 (Homo sapiens) (UniProt Q96QE3); experiment: HTS assay for small molecules that inhibit ELG1-dependent DNA repair in human embryonic kidney (HEK293T) cells expressing luciferase-tagged ELG1: Hit Confirmation (AID 624248); conditions: HEK293T ELG1-luciferase levels, luminescence; cells co-treated with 5-fluorouridine; note: potency is the fitted concentration of half-maximal effect; nearly all actives have a fitted effect of over 55% in size
# Method in brief: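 Cells (2,000/well) received 5-Fluorouridine plus pin-transferred compound or DMSO and were incubated 16 hr at 37 °C, 5% CO2. Luciferase activity was read by ONE-Glo luminescence after 30 min at room temperature; inhibitors suppress the signal.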
# [15] = molecular target: ATPase family AAA domain-containing protein 5 (Homo sapiens) (UniProt Q96QE3); experiment: qHTS screen for small molecules that inhibit ELG1-dependent DNA repair in human embryonic kidney (HEK293T) cells expressing luciferase-tagged ELG1: Hit Confirmation using MMS Stimulated ELG1 (AID 624249); conditions: HEK293T luciferase-tagged ELG1 level; note: potency is the fitted concentration of half-maximal effect; nearly all actives have a fitted effect of over 60% in size
# Method in brief: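 HEK293T cells carrying ELG1-luciferase, compounds added about 5 h after plating together with MMS at 10 µM final. Luciferase activity read 16 h after compound addition; suppression of signal scored.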
# [16] = qHTS screen for small molecules that inhibit ELG1-dependent DNA repair: Hit Confirmation with MMS Viability (AID 624251); conditions: Cell viability with MMS
# Method in brief: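 ELG1-luc HEK293T cells were plated, then about 5 h later received compounds by pin transfer plus MMS at 10 µM final. Viability was read by CellTiter-Glo luminescence after 16 h.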
# [17] = molecular target: Luciferin 4-monooxygenase (Photinus pyralis) (UniProt P08659); experiment: qHTS screen for small molecules that inhibit ELG1-dependent DNA repair: Hit Confirmation in Biochemical Luciferin Assay (AID 624253)
# Method in brief: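 Compounds are tested directly on isolated Photinus pyralis luciferase, without cells. Enzyme is added to substrate already containing compound, and light output is captured by CCD imaging.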
# [18] = molecular target: Fructose-bisphosphate aldolase A (Oryctolagus cuniculus) (UniProt P00883); experiment: qHTS Assay for Inhibitors of Fructose-1,6-bisphosphate Aldolase from Giardia Lamblia: Rabbit FBPA Selectivity (AID 2794); note: nearly all actives have a fitted effect of over 60% in size
# Method in brief: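 Selectivity was assessed on rabbit Class I enzyme by qHTS. Product formation was detected by AmpLite Red fluorescence (525/598 nm) after a 20 min RT reaction started with substrate, following 10 min compound preincubation at up to 57.5 uM final.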
# [19] = molecular target: Lysosomal acid glucosylceramidase (Homo sapiens) (UniProt P04062); experiment: Glucocerebrosidase-p2 (AID 348; in the data active = potency below about 10 µM; note: potency is the fitted concentration of half-maximal effect); conditions: purified GBA, blue fluorogenic substrate, 40 min
# Method in brief: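 Compounds titrated from 0.6 nM upwards against 0.2 nM enzyme in pH 5.9 citric acid/KH2PO4, taurocholate, tween-20; blue fluorogenic substrate 80 uM, 40 min room temperature, stopped and read Ex 365/Em 440 for AC50.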
# [20] = AP1 Signaling Pathway (AID 357; active = well fitted curve in either direction with a large enough effect, not every such curve was filed as active;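 note: ME-180 reporter cells stimulated with EGF at its EC50 level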); conditions: ME-180 AP-1-bla reporter, EGF-induced, beta-lactamase ratio, 5 h; at 7.69 µM (top of the series) unless noted
# Method in brief: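 Titration-series screen for positive or negative modulators of EC50 EGF-induced signaling in ME-180 cells carrying an AP-1-driven beta-lactamase reporter. After 5 hours at 37 degrees Celsius, CCF4 460nm/530nm emission ratio gave %Activity; AC50 values derived.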
# [21] = molecular target: Cytochrome P450 1A2 (Homo sapiens) (UniProt P05177); experiment: p450-cyp1a2 (AID 410; calls by dose curve)
# Method in brief: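 Inhibition was calculated relative to 57 uM furafylline (full inhibition). The reaction used human CYP1A2 at 20nM with Luciferin-ME at its Km, 100uM, driven by an NADPH-regenerating system for 60 min at room temperature.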
# [22] = NFAT Signaling Pathway (AID 444; active = well fitted curve in either direction with a large enough effect, not every such curve was filed as active;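 note: carbachol stimulus at about its EC50 of 1 µM final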); conditions: Jurkat NFAT-bla M1, carbachol, beta-lactamase ratio, 5 h; at 7.69 µM (top of the series) unless noted
# Method in brief: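 Jurkat cells carrying an NFAT-driven β-lactamase reporter and co-transfected muscarinic M1 receptor were treated with compound plus carbachol (1 uM final, an EC50 level) for 5 h at 37 °C. CCF4 loading followed for 1 h at RT; 460/530 nm ratio gave %activity.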
# [23] = Stat Signaling Pathway (AID 446; active = well fitted curve in either direction with a large enough effect, not every such curve was filed as active;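 note: ME-180 cervical cancer cells given 40 pM IL-6 alongside compound; SIE-controlled beta-lactamase reporter measured as 460/530 nm FRET emission ratio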); conditions: ME-180 SIE beta-lactamase reporter, IL-6 stimulated, 5 h; at 7.69 µM (top of the series) unless noted
# Method in brief: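 Screening format detects activators and inhibitors alike: ME-180 SIE-bla cells stimulated at 40 pM IL-6 for 5 hrs with compound, then dual-emission beta-lactamase read at 405 nm excitation.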
# [24] = molecular target: Glucocorticoid receptor (Homo sapiens) (UniProt P04150); experiment: GR-GFP Redistribution (AID 450;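 active = compounds whose dose series gives a full or clear partial fitted curve of increased nuclear translocation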; note: potency is the fitted concentration of half-maximal effect); conditions: U2OS GR-GFP nuclear translocation, laser cytometry, 2 h
# [25] = molecular target: Glucocorticoid receptor (Homo sapiens) (UniProt P04150); experiment: GR-EFC Redistribution (AID 451; calls by dose curve; note: potency is the fitted concentration of half-maximal effect); conditions: CHO-K1 GR-EFC translocation, beta-gal luminescence, 2 h
# Method in brief: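 CHO-K1 cells stably expressing nuclear-localized β-gal enzyme acceptor and GR fused C-terminally to the enzyme donor fragment; ligand-driven nuclear translocation restores β-gal by complementation. Compounds titrated up to 46 uM final, 2 h at 37 °C; luminescence read.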
# [26] = molecular target: Mitogen-activated protein kinase 10 (Mus musculus) (UniProt Q61831); experiment: JNK3 AlphaScreen Assay (AID 530; active = well fitted curve in either direction with a large enough effect, not every such curve was filed as active;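 note: kinase came from lysate of stimulated human HepG2 cells; signal reports phosphorylation of biotinylated GST-cJun 1-79 at Ser73 with 10 µM ATP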)
# Method in brief: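 JNK3 came from HepG2 lysates pre-activated with IL-1beta and TNF-alpha and phosphorylated biotinylated GST-cJun (1-79) at 10 uM ATP, pH 7.6, room temperature. Compounds were titrated. AlphaScreen signal used anti-phospho-cJun (Ser73) antibody.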
# Fructose-bisphosphate aldolase A (Oryctolagus cuniculus), sequence (P00883 whole entry, looked up): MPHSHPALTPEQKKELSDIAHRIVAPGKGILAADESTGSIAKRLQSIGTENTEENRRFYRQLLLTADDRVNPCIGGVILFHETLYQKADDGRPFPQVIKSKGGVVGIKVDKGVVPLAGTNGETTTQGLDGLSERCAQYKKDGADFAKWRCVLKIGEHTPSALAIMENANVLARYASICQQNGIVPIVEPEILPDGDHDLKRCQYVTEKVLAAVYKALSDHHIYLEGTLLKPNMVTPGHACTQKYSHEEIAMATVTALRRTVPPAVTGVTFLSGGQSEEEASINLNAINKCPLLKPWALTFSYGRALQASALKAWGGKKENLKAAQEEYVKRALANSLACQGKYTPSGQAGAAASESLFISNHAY
# Fructose-bisphosphate aldolase (Giardia intestinalis (strain ATCC 50803 / WB clone C6)), sequence (A8B2U2 whole entry, looked up): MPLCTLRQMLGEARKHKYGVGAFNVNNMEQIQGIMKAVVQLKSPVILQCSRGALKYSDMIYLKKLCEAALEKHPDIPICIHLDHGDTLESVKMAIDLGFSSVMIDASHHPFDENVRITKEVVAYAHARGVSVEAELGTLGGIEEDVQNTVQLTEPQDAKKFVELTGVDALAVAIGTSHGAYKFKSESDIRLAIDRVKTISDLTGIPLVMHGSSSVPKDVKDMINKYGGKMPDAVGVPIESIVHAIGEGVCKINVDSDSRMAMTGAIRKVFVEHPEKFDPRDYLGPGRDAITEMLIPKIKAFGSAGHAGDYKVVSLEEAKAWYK
# Glucocorticoid receptor (Homo sapiens), sequence (P04150 whole entry, looked up, the tested form may be a part): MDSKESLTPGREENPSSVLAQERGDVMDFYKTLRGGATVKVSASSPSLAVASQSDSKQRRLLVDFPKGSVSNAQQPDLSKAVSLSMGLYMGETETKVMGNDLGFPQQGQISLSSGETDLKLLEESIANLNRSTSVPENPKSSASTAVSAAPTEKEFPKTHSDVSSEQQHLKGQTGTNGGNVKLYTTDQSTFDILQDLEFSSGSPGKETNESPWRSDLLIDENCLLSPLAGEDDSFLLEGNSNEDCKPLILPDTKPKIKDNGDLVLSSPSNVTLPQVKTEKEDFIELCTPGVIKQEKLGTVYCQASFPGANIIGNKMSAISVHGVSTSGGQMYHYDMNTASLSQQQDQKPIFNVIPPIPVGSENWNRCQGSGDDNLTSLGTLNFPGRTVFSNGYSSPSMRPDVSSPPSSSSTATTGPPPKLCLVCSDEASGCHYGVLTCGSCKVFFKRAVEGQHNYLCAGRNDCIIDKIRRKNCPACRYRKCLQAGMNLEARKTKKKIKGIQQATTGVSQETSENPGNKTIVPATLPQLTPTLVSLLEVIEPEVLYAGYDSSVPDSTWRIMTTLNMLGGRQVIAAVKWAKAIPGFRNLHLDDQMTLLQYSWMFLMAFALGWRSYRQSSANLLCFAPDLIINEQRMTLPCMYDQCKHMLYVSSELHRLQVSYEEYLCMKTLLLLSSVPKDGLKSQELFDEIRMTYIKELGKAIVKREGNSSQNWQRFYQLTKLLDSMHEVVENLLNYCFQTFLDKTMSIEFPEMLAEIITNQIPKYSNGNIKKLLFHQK
# DNA repair nuclease/redox regulator APEX1 (Homo sapiens), sequence (P27695 whole entry, looked up): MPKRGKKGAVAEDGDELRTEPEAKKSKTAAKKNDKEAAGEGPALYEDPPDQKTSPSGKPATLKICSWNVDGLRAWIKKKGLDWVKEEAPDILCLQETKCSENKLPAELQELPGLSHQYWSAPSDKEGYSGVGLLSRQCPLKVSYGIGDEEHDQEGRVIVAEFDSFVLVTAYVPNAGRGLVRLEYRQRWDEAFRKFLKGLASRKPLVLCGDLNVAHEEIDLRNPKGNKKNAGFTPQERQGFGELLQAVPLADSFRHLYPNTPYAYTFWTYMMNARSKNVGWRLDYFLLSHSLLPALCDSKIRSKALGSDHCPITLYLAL
# ATPase family AAA domain-containing protein 5 (Homo sapiens), sequence (Q96QE3 whole entry, looked up, the tested form may be a part): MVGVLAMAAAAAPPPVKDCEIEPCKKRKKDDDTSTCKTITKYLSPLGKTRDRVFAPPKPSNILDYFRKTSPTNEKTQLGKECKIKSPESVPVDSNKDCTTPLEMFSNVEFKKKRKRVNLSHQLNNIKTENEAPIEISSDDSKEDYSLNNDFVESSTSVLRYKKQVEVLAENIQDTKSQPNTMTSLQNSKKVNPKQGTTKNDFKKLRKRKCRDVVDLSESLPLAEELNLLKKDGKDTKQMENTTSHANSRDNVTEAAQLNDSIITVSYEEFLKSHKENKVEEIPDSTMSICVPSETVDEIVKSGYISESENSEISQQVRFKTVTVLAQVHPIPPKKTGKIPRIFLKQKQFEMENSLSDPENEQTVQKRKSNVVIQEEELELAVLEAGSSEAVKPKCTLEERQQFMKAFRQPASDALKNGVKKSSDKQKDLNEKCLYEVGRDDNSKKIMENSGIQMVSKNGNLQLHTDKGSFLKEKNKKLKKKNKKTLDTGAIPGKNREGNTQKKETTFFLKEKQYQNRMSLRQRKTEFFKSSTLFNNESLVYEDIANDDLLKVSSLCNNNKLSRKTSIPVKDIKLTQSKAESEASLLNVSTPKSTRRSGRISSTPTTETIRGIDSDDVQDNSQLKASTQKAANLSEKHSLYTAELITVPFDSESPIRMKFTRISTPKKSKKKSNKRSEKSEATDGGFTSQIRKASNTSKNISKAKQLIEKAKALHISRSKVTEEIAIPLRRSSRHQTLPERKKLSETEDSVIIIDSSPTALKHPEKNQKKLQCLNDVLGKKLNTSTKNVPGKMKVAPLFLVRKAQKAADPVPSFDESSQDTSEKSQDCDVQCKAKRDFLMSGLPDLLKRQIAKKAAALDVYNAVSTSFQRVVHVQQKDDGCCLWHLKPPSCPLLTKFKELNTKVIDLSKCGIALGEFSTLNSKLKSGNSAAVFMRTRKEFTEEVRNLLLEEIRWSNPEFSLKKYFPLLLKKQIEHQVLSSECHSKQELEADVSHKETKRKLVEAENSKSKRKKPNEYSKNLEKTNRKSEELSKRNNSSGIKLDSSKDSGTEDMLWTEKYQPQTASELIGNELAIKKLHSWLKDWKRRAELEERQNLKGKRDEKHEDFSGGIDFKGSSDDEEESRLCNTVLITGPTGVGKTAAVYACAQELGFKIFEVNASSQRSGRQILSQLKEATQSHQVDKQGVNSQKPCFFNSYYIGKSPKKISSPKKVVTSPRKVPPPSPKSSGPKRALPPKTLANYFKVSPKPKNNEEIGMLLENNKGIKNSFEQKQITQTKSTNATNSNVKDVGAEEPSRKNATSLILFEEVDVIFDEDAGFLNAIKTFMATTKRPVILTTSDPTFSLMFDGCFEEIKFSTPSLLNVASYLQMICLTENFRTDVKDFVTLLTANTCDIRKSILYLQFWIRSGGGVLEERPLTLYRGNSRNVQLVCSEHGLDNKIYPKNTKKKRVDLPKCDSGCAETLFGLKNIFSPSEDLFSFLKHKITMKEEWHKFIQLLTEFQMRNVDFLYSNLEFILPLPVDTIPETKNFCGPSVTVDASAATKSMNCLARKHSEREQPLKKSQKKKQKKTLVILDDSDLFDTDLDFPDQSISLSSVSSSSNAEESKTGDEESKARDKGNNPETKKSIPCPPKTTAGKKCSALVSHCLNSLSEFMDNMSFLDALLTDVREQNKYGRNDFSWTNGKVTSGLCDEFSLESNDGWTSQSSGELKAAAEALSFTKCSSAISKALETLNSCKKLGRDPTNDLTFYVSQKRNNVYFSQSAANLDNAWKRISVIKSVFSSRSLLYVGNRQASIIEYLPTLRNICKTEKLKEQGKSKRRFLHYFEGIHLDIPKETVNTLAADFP
# Tumor susceptibility gene 101 protein (Homo sapiens), sequence (Q99816 whole entry, looked up, the tested form may be a part): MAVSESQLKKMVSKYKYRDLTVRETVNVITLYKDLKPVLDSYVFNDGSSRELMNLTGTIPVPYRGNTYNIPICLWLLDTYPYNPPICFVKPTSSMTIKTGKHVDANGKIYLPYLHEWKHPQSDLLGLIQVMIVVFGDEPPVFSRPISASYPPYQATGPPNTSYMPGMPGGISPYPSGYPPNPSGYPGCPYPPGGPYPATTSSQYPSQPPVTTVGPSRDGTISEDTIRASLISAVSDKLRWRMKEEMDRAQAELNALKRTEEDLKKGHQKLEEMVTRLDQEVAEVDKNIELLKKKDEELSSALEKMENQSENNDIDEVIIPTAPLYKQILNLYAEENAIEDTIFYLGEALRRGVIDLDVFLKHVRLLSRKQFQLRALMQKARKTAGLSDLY
# Lysosomal acid glucosylceramidase (Homo sapiens), sequence (P04062 whole entry, looked up): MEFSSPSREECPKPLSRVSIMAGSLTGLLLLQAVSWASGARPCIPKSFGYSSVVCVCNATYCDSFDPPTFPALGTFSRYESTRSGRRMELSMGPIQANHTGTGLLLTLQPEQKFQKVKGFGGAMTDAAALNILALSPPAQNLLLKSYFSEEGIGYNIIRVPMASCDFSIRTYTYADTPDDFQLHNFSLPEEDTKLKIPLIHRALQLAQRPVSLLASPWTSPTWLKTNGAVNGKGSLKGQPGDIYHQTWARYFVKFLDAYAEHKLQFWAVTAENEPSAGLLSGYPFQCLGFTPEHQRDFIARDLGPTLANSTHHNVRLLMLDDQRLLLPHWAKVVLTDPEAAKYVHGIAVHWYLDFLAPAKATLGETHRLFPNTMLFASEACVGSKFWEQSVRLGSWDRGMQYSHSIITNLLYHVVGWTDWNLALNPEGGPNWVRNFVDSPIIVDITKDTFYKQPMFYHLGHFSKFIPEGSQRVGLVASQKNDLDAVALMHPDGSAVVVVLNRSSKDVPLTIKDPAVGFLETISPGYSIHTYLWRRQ
smiles,measurement,setting,value
N#Cc1ccccc1CN1C(=O)S/C(=C/c2cccn2-c2cccc(C(=O)O)c2)C1=O,Potency,[1],14.1 µM (active)
same,Potency,[2],inactive
same,Potency,[3],67 µM (active)
same,Potency,[4],21.5 µM (active)
same,outcome,[5],inactive
same,Potency,[6],60.1 µM (active)
same,Potency,[7],17.1 µM (active)
Oc1ccc2ccccc2c1N=Nc1nccs1,Potency,[8],10 µM (active)
same,outcome,[9],inactive
Cn1nnc(NC(=S)NC(=O)c2ccccc2)n1,Potency,[10],inactive
C=CCNC(=S)/N=c1/ccccn1Cc1ccccc1,"activity change, negative = inhibition",[10],3.99% [at 10.4 µM]
same,outcome,[11],inactive
same,outcome,[12],inactive
Cc1nnc(N/N=C/c2ccccn2)[nH]c1=O,Potency,[10],25.1 µM (active)
same,outcome,[11],inactive
same,outcome,[13],inactive
same,Potency,[14],2.23 µM (active)
same,Potency,[15],2.5 µM (active)
same,Potency,[16],7.06 µM (active)
same,outcome,[17],inactive
O=C(CSc1cccc[n+]1[O-])c1ccc(-c2ccccc2)cc1,Potency,[10],inactive
same,outcome,[11],inactive
CC(C)(c1ccccc1)c1ccc(OCCN2CCCC2)cc1,Potency,[8],inactive
same,outcome,[18],inactive
O=[N+]([O-])c1cc([N+](=O)[O-])c2cccnc2c1O,outcome,[18],inactive
CN1CCN(CCCCOc2ccccc2-c2ccccc2)CC1,outcome,[11],inactive
same,outcome,[18],inactive
same,outcome,[12],inactive
COc1cc(CN2CCN(Cc3ccc(C)cc3)CC2)c([N+](=O)[O-])cc1OC,Potency,[8],inactive
same,outcome,[12],inactive
OCCN1CCN(C(=S)c2ccc(-c3ccccc3)cc2)CC1,Potency,[8],inactive
O=[N+]([O-])c1ccc2nc(-c3ccccn3)[nH]c2c1,outcome,[18],inactive
CN1CCN(CCCN)CC1,Potency,[19],> 11.4 µM
same,"activity change, negative = inhibition",[20],0.666%
same,Potency,[21],inactive
same,"activity change, negative = inhibition",[22],18.2%
same,"activity, negative = inhibition",[23],6.19%
same,Potency,[24],> 46 µM
same,Potency,[25],> 9.22 µM
same,Potency,[26],inactive
